# The source made the active and inactive calls. Calls follow the shape of the full dose curve.
# Test: G protein-coupled receptor (GPCR) small molecule agonists, calcium flux assay: HEK293 wild type cell line counter screen (AID 1920065)
# Conditions: HEK293 WT calcium flux, fluorescence, agonist mode; series mostly up to 57.6 µM; activation: at the top concentration
# Text: U.S. Tox21 Program National Center for Advancing Translational Sciences [NCATS] Division of Preclinical Innovation [DPI] U.S. Environmental Protection Agency [EPA] National Institutes of Environmental Health Sciences [NIEHS] National Toxicology Program [NTP] U.S. Food and Drug Administration [FDA] Assay overview: The increased intracellular calcium release that occurred upon G protein-coupled receptor (GPCR) activation led to the frequent use of calcium flux assays to detect GPCR activation. For the purpose of studying and screening compounds that may activate GPCR, receptor-overexpressing models were typically generated using Hek293 wild-type (WT) cells. In order to eliminate the compounds that may have induced calcium release for non-specific activation, a counter-assay utilizing calcium flux on Hek293 WT cells was performed. The data were formulated in order to serve as a control for any calcium flux detection utilizing Hek293 cells with either GPCR overexpression or gene modification. The procurement of Hek293 WT cells from ATCC. Fluorescence intensity can be utilized to determine the activation of the compound in a calcium flux assay. As a counter control, this cell line was utilized to screen the Tox21 10K compound library.
# Assay Protocol Summary: Hek293 cells were dispensed at 1500cells/4uL/well in 1536-well black wall/clear bottom plates using a multidrop dispenser. After the assay plates were incubated at a 37 C/5% CO2 incubator for 18 hours, 4 uL of Calcium Dye Solution was added to each well. The plates were incubated at 37 C for 1 hour. For agonist mode, 23 nL of compounds dissolved in DMSO, positive control (ATP) or DMSO only was transferred to the assay plate by a pin tool station. The fluorescence intensity in the plates was measured using FDSS 7000EX kinetic plate reader with a filter set of Ex/Em=480/540 for 3 min at 1 sec intervals. Each test compound was measured at 15 concentrations and in triplicates.
# % is scaled to controls: 0 for no effect and ±100 for the full control effect.
row,Compound,activation
1,O=C(/C=C/c1ccc(O)c(O)c1)O[C@@H]1C[C@@](OC(=O)/C=C/c2ccc(O)c(O)c2)(C(=O)O)C[C@@H](O)[C@@H]1O,0.418% [at 26.5 µM] (inactive)
2,COC(=O)CCCCCCCC(=O)OC,-0.284% (inactive)
3,CCOc1ccc2nc(N)sc2c1,-1.11% (inactive)
4,CO,0.584% (inactive)
5,Nc1c[n+](N2CCOCC2)no1,-0.734% [at 26.5 µM] (inactive)
6,COc1cccc(N(C)C(=S)Oc2ccc3c(c2)CCCC3)n1,-0.218% [at 26.5 µM] (inactive)
7,CC(C)OC(=O)CCC(=O)OC(C)C,1.57% (inactive)
8,COc1ccc(-c2ccc3cc(C(=O)O)ccc3c2)cc1C12CC3CC(CC(C3)C1)C2,-0.576% [at 26.5 µM] (inactive)
9,CC(=O)CC(=O)Nc1ccc(S(=O)(=O)O)cc1,0.588% (inactive)
10,Clc1ccc2nsnc2c1NC1=NCCN1,0.794% [at 26.5 µM] (inactive)
11,CN(C/C=C/c1ccccc1)Cc1cccc2ccccc12,0.0706% [at 26.5 µM] (inactive)
12,C#C[C@]1(O)CC[C@H]2[C@@H]3[C@H](C)CC4=C(CCC(=O)C4)[C@H]3CC[C@@]21C,-0.426% [at 26.5 µM] (inactive)
13,COCc1nnc(-c2ccc[n+]([O-])c2)n1-c1c(Cl)c(Cl)cc2[nH]c(=O)c(=O)[nH]c12,-0.0059% (inactive)
14,C=O,-0.358% (inactive)
15,Cc1cccc(N(C)C(=S)Oc2ccc3c(c2)C2CCC3C2)c1 (stereo not given),1.63% [at 26.5 µM] (inactive)
16,CCOB(OCC)OCC,-0.0748% (inactive)
17,c1ccc2c(c1)ccc1c3ccccc3ccc21,-0.0032% [at 26.5 µM] (inactive)
18,COC(=O)CC(=O)C(C)(C)C,-0.461% (inactive)
19,CCCCc1ccc2nc(NC(=O)OC)[nH]c2c1,-0.567% [at 26.5 µM] (inactive)
20,CSc1ccc(O)cc1C,-0.901% (inactive)

row,Compound,activation
1,C[C@@H](C1=C(CCN(C)C)Cc2ccccc21)c1ccccn1,1.72% [at 26.5 µM] (inactive)
2,C[Si](C)(C)O[Si](O)(O)O,1.65% (inactive)
3,C=C[Si](OC(C)=O)(OC(C)=O)OC(C)=O,4.98% (inactive)
4,C=Cc1ccc(C=C)cc1,-0.779% (inactive)
5,CCCC(=O)OCCC(C)CCC=C(C)C (stereo not given),-0.0898% (inactive)
6,On1ccccc1=S,11.2% (inactive)
7,NC(Cc1c[nH]c2ccccc12)C(=O)O (stereo not given),-0.554% [at 26.5 µM] (inactive)
8,CCOc1ccc(O)cc1,0.0112% (inactive)
9,CC(=O)O[C@@]12CO[C@@H]1C[C@H](O)[C@@]1(C)C(=O)[C@H](O)C3=C(C)[C@@H](OC(=O)[C@H](O)[C@@H](NC(=O)OC(C)(C)C)c4ccccc4)C[C@@](O)([C@@H](OC(=O)c4ccccc4)[C@H]21)C3(C)C,-0.37% [at 26.5 µM] (inactive)
10,CC(=O)OCC(=O)[C@@]1(O)[C@H](C)C[C@H]2[C@@H]3CCC4=CC(=O)C=C[C@]4(C)[C@@]3(F)[C@@H](O)C[C@@]21C,-0.21% [at 26.5 µM] (inactive)
11,CCOc1ccccc1OCCN[C@H](C)Cc1ccc(OC)c(S(N)(=O)=O)c1,-0.124% [at 26.5 µM] (inactive)
12,C[C@H]1O[C@@H](O[C@H]2CC[C@@]3(C)[C@H](CC[C@@H]4[C@@H]3C[C@@H](O)[C@]3(C)[C@@H](C5=CC(=O)OC5)CC[C@]43O)C2)C[C@H](O)[C@@H]1O[C@H]1C[C@H](O)[C@H](O[C@H]2C[C@H](O)[C@H](O[C@@H]3O[C@H](CO)[C@@H](O)[C@H](O)[C@H]3O)[C@@H](C)O2)[C@@H](C)O1,1.25% [at 26.5 µM] (inactive)
13,CC(=O)Oc1cccc2c1C(=O)c1c(OC(C)=O)cc(C(=O)O)cc1C2=O,0.182% [at 26.5 µM] (inactive)
14,Cc1nc(N)nc(N)c1-c1ccc(Cl)c(Cl)c1,-0.285% [at 26.5 µM] (inactive)
15,Clc1nc2ccccc2nc1Cl,0.342% (inactive)
16,OCc1c[nH]c2ccccc12,2.32% (inactive)
17,CCN=C1C=CC(=C(c2ccc(N(CC)CC)cc2)c2ccc(N(CC)CC)cc2)c2ccccc21,7.62% (inactive)
18,CCN1CCC[C@H]1CNC(=O)c1c(OC)ccc(Br)c1OC,0.449% [at 26.5 µM] (inactive)
19,CCC1=C[C@@H]2CN(C1)Cc1c([nH]c3ccccc13)[C@@](C(=O)OC)(c1cc3c(cc1OC)N(C)[C@H]1[C@@](O)(C(=O)OC)[C@H](OC(C)=O)[C@]4(CC)C=CCN5CC[C@]31[C@@H]54)C2,-1.55% [at 26.5 µM] (inactive)
20,CC(=O)OCC=C(C)C,-0.0196% [at 26.5 µM] (inactive)

# From PubChem BioAssay (Tox21)
